PKA-R2B act = activators of human PKA-R2B complex; P22694+P31323; PKA-R2B holoenzyme dissociation, Cy5-IP20 fluorescence polarization; R2B truncated from residue 108, S112A mutant; 0% DMSO only, 100% 113 µM cGMP; activation, % at 11.4 µM; actives 0.079% (n = 340,000); AID 504700;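 active = activation above a cutoff set at the mean over all compounds plus 3 SD, cut at about 18% in these data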;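 also: higher means more holoenzyme dissociation and a rise in polarization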
Rin1 Abl inh = blocks binding of human Rin1 to Abl; P00519+Q13671; TR-FRET Rin1/Abl binding, biochemical; inhibition, % at 7.35 µM; actives 0.4% (n = 360,000); AID 588664; in the data active = inhibition above about 5%, passing the limit was not always enough
E coli Lon inh = E. coli protease La inhibition | P0A9M0 | purified E. coli Lon protease, fluorescence polarization | inhibition, % at 7.94 µM | actives 0.42% (n = 360,000) | AID 602123; in the data active = inhibition above about 13%, passing the limit was not always enough;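 also: 0% = enzyme with probe and DMSO and 100% = no enzyme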
IDE act = IDE (human) activation, cell-based | P14735 | HEK cells, FAbeta-B cleavage, fluorescence polarization; 0% vehicle, 100% cell-free pure enzyme wells | activation, % at 5.96 µM | actives 0.073% (n = 340,000);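 active = activation above the mean of all tested compounds plus 3 SD, set per screening campaign, cut at about 17% in these data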
Target sequence (P14735 whole entry, looked up): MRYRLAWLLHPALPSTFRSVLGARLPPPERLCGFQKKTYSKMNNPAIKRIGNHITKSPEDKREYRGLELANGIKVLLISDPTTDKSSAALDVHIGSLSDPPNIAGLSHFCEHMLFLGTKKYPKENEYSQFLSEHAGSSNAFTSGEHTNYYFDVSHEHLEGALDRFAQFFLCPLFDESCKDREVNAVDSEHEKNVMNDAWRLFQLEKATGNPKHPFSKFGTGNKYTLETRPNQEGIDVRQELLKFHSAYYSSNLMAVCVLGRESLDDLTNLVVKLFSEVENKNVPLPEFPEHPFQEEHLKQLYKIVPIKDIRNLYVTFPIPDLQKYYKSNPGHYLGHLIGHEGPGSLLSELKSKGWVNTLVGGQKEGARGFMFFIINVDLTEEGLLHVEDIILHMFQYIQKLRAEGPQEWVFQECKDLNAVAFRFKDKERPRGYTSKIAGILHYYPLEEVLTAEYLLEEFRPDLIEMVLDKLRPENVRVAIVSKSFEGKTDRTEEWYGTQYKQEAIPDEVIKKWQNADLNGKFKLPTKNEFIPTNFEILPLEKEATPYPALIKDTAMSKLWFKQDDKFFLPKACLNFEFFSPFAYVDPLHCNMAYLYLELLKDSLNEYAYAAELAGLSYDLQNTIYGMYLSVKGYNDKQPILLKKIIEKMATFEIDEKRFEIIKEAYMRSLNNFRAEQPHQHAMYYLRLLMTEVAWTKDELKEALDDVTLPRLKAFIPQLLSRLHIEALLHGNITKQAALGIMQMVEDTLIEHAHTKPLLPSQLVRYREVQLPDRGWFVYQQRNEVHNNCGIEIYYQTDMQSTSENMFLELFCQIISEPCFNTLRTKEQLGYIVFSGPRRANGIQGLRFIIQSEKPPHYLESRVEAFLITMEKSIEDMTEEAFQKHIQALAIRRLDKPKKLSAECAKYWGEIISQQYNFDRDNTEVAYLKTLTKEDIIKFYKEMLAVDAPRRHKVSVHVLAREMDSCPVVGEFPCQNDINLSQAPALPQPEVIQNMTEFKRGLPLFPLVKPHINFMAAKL
PKA-R1A activ = activators of PKA-R1A complex; P00514+P68181; PKA-R1A dissociation, Cy5-IP20 fluorescence polarization; scaled: DMSO 0%, 113 µM cGMP 100%; activation, % at 11.4 µM; actives 0.083% (n = 340,000); AID 504707;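 active = percent activation above the mean of all tested compounds plus 3 SD, cut at about 19% in these data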;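 also: higher means more PKAc released from R1A so a rise in polarization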
IDE cell inh = inhibitors of human insulin-degrading enzyme in cells. P14735. HEK cells, FAbetaB cleavage, fluorescence polarization. inhibition, % at 5.59 µM. actives 0.41% (n = 320,000). AID 434962;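 active = percent inhibition above the average of all tested compounds plus 3 SD, set per screening campaign, cut at about 16% in these data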;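 also: IDE supplied by intact live HEK cells; FP after avidin binding of uncleaved biotin substrate so inhibition keeps polarization high; 0% = DMSO wells and 100% = 60 µM reference IDE inhibitor Ii1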
Rin1 Abl conf = confirmation of inhibitors of human Rin1-Abl interaction; inhibition, % at 7.35 µM; AID 602124; shares compounds with Rin1 Abl inh; TR-FRET Rin1-Abl binding, purified proteins; actives 49% (n = 1,300)
GFP quencher = counter-screen for Rin1-Abl inhibitors: GFP fluorescence quenchers; shares compounds with Rin1 Abl inh; inhibitors/quenchers counterscreen; actives 8.5% (n = 1,300); inhibition, % at 6.75 µM;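 also: ABL1-eGFP fusion protein alone without its partner RIN1-SBP; 0% = protein with vehicle and 100% = wells lacking protein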
GFP quench DR = quenches GFP in dose response, Rin1-Abl counter-screen | IC50, µM | 230 tested, under 10 active | GFP fluorescence interference/quenching counterscreen | AID 602182 | shares compounds with Rin1 Abl inh; call rule not given here;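 also: ABL1-eGFP fusion protein alone without its RIN1 binding partner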
Starred values were filed as active, the others as inactive; nt = no result shown. In the library only some 1.3% were active in any assay of this set; here they are far more common. Rule as the data show it, unless noted: active = inhibition above about 6.5%; inactive = the rest.

SMILES	PKA-R2B act	Rin1 Abl inh	E coli Lon inh	IDE act	PKA-R1A activ	IDE cell inh	Rin1 Abl conf	GFP quencher	others
C=CCn1c(NS(=O)(=O)c2ccccc2)c(S(=O)(=O)c2ccc(C)cc2)c2nc3ccccc3nc21	-6.8	0.8	-6.0	1.8	-1.4	7.4	nt	nt
COc1ccc(NC(=O)CSc2nc3[nH]ncc3c(=O)n2-c2ccccc2C)cc1OC	11.9	1.4	-6.8	-3.6	-17.4	12.7	nt	nt
CCOc1cc(C=C(C#N)C#N)ccc1Oc1ccc([N+](=O)[O-])cn1	-3.5	0.9	3.2	1.6	-1.6	-2.6	nt	nt
O=C(COC(=O)/C=C/c1cnc2ccccc2n1)NCC(F)(F)F	-9.7	-3.0	8.4	-2.9	7.5	9.6	nt	nt
NS(=O)(=O)c1ccc(NC(=O)C2CCCN(S(=O)(=O)c3ccc(F)cc3)C2)cc1 (stereo unspecified)	-4.3	18.3*	-4.3	5.3	-8.9	-4.5	3.7	-5.0
Cc1ccc(-n2c(SCC(=O)N3CCCc4ccccc43)nnc2-c2cccnc2)c(C)c1	-3.0	8.7*	-17.7	-4.3	-13.1	-0.5	13.3*	0.2
CC[C@]12c3[nH]c4ccc(OC)cc4c3CCN1C(=O)C(CC(=O)NCc1cccc(C(F)(F)F)c1)C[C@@H]2C(=O)N1CCN(C(=O)c2ccco2)CC1 (stereo partly specified)	-9.1	18.1*	-9.6	1.7	-3.4	nt	21.2*	-1.9	GFP quench DR=>67.6
COc1ccc(CCNC(=O)c2c(N)no[n+]2[O-])cc1OC	4.1	6.6*	1.0	5.0	-7.2	2.5	0.8	-0.4
O=C(OCCc1cc2ccccc2c(=O)o1)N1CCOCC1	1.1	11.6*	-0.1	0.3	11.8	9.2	1.8	-4.5
CC(=O)Nc1cccc(-c2ccnc3c2CC(C(=O)NCc2ccc(N4CCN(C)CC4)cc2)O3)c1 (stereo unspecified)	nt	30.8*	-6.8	nt	nt	nt	27.9*	-0.8	GFP quench DR=>67.5
COc1ccccc1N=Nc1ccc(O)c2ncccc12	2.0	8.7*	5.3	5.2	4.2	4.7	4.9	12.3*
Cc1ccc(S(=O)(=O)N2CC=C(C(=O)NC3CCCC3)CC2)cc1	-1.4	9.4*	-1.6	-0.3	-0.9	4.5	-0.2	-0.3
CC(=O)c1cccc(NC(=O)C2(C)Cc3c(-c4cccc(C(N)=O)c4)ccnc3O2)c1 (stereo unspecified)	nt	8.2*	0.1	nt	nt	nt	11.8*	1.9
CC(C)Cn1c(=O)c(C(=O)Nc2cnccn2)c(O)c2ccccc21	-8.9	4.5	2.0	3.1	-13.2	6.6	nt	nt
CC(=O)N/C(=C\c1cccc([N+](=O)[O-])c1)C(=O)NC(C)C	-2.7	-1.7	0.9	3.0	-7.0	2.2	nt	nt
CC12CCC(=O)C=C1CCC1C3CC(O)C(O)(C(=O)CO)C3(C)CC(O)C12F (stereo unspecified)	-12.3	1.5	-16.5	3.5	-3.4	nt	nt	nt
CC1CCc2sc(C(=O)Nc3ccc(N4CCOCC4)cc3)cc2C1 (stereo unspecified)	4.7	5.0	-6.5	-0.6	-11.5	11.5	nt	nt
C=C1c2cccc(O)c2C(=O)C2C(=O)[C@]3(O)C(=O)C(C(N)=O)C(=O)[C@@H](N(C)C)[C@@H]3[C@@H](O)[C@H]12 (stereo partly specified)	5.5	33.3*	13.4	5.2	5.4	2.0	3.7	3.1
CCOC(=O)CSc1nc(C)cc(Oc2ccc(=O)n(C)n2)n1	-2.6	1.3	-5.9	11.6	-2.5	2.6	nt	nt
Cc1cc(C)n2nc(SCc3nnc(SCc4ccccc4C)s3)nc2n1	0.6	0.4	-5.8	-7.0	1.1	4.4	nt	nt
O=C(CN1CCN(C(=O)CNC(=O)c2ccc3c(c2)OCO3)CC1)Nc1cccc(F)c1	-2.4	2.7	0.4	4.8	-5.5	-2.9	nt	nt
Nc1nc(-c2ccc([N+](=O)[O-])cc2)cc(=O)[nH]1	-10.2	13.5*	-5.6	3.3	2.3	nt	11.2*	-0.2
COc1cc2c(cc1NC(=O)CSc1nccn1C)oc1ccccc12	4.1	-1.4	-0.4	1.9	-0.7	-5.9	nt	nt
CN(C)C(=S)N=c1ssc(=S)n1Cc1cccnc1	-5.9	-1.7	-1.7	0.6	-1.3	nt	nt	nt
CCc1ccc(NC(=O)Cn2c(=O)oc3cc(S(=O)(=O)N4CCOCC4)ccc32)cc1	4.7	8.1*	4.8	-6.3	-0.5	-1.0	1.5	-0.6
SMILES	PKA-R2B act	Rin1 Abl inh	E coli Lon inh	IDE act	PKA-R1A activ	IDE cell inh	Rin1 Abl conf	GFP quencher	others
Cc1c(F)cccc1NS(=O)(=O)c1ccc2c(c1)c(=O)n(C)c(=O)n2C	-3.3	10.3*	10.6	-8.8	13.9	7.2	2.2	-0.8
C=CCN1C(=O)/C(=C2/Sc3ccccc3N2CCCS(=O)(=O)O)SC1=S	-12.5	3.2	-5.3	3.3	-11.4	-0.6	nt	nt
Cc1cccc(NC(=S)NCc2cccn2C)c1	0.6	-3.1	0.7	-1.7	11.5	9.3	nt	nt
CCOc1ccccc1NC(=O)Nc1ccsc1C(=O)OC	-5.3	-0.3	-2.1	-1.1	-1.2	-0.2	nt	nt
O=S(=O)(c1cccs1)N1CN(Cc2ccc(F)cc2)c2nc3ccccc3nc21	-4.7	-0.5	4.8	0.6	-6.1	3.8	nt	nt
COc1cc2c(cc1OC)C(C)N(C(=O)c1ccc(Br)o1)CC2 (stereo unspecified)	-23.3	11.5*	-0.6	5.8	2.3	0.5	4.6	2.1
CCOc1ccc(C(C(=O)NCC2CCCO2)N(C(=O)c2snc(C(N)=O)c2N)c2cccc(F)c2)cc1 (stereo unspecified)	-13.9	3.5	-16.6	7.2	-11.2	9.8	nt	nt
CCOC(=O)c1c(C)n(C(=O)c2ccco2)c(=O)n1C(=O)c1ccco1	-1.5	36.1*	-4.7	1.6	-4.4	0.2	34.7*	-0.8	GFP quench DR=>67.5
O=c1c(O)cccc2cc(O)c(O)c(O)c12	-5.8	42.9*	14.6	5.5	-1.6	6.5	39.1*	33.2*
Oc1ccc(C2=Nn3c(nnc3-c3ccco3)SC2)cc1O	-7.6	5.9*	14.8	6.8	-5.0	-2.6	3.9	16.9*
O=c1nccc(N/N=C/c2ccccc2)[nH]1	1.9	8.8*	-8.2	-13.6	-4.7	nt	19.9*	-1.6	GFP quench DR=>67.5
NC(=O)c1nsc(C(=O)N(c2ccc3c(c2)OCCO3)C(C(=O)NCC2CCCO2)c2ccc(F)cc2)c1N (stereo unspecified)	-4.1	11.1*	-4.5	3.1	-15.0	4.5	10.9*	-1.3

High-throughput results: PubChem BioAssay, The Scripps Research Institute Molecular Screening Center
